Source: PubChem (National Center for Advancing Translational Sciences (NCATS))
KB-3-1 tox – KB-3-1 parental cell cytotoxicity | Potency, µM (series often up to 46.1 µM), actives largely listed as cytotoxic | KB-3-1 viability, CellTiter-Glo ATP luminescence, 72 h | 400,000 tested, 1.4% active | AID 1347075; also: % is scaled to controls: 0 for no effect and ±100 for the full control effect; nearly all actives have a fitted effect of over 60% in size
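KB-3-1 cells, DMEM (no phenol red) + 10% FBS; compound by pin transfer, 72 h, 37 °C. Readout: CellTiter-Glo luminescence after 10 min. Data normalized, curve-fitted.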
KB-V1 cytotox – KB-V1 MDR subline cytotoxicity | Potency, µM (series often up to 46.1 µM), actives largely listed as cytotoxic | KB-V1 MDR cells viability, CellTiter-Glo, 72 h | 400,000 tested, 3.4% active; also: % is scaled to controls: 0 for no effect and ±100 for the full control effect; nearly all actives have a fitted effect of over 60% in size
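KB-V1, DMEM (no phenol red) + 10% FBS; cpd pin-transferred, titration series; 72 h, 37 degrees C; CellTiter-Glo, luminescence. Data normalized, curve-fit.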
SW480 rereplic – inducers of DNA re-replication in SW480 colon cancer cells; SW480 DNA re-replication, Hoechst DNA content imaging, 48 h; Potency, µM (highest dose often 46.1 µM), without a hit: at the highest dose re-replication activation, hits mostly activators; 340,000 tested, 1.8% active; AID 624297; also: % of control where 0% means no effect; nearly all actives have a fitted effect of over 55% in size
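Image-based read-out: total Hoechst fluorescence of nuclei (405 nm excitation, 500-530 nm emission), with hits raising the fraction of high-intensity nuclei. SW480 colon cells incubated 48 hr with compounds at 37 C.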
ELG1 repair inh – ELG1-dependent DNA repair inhibition; AID 504467; 330,000 tested, 2.3% active; HEK293T ELG1-luciferase reporter, luminescence, 16 h; DNA damage induced by 5-fluorouridine; Potency, µM (series often up to 46.1 µM), inactives show at the top dose activity change, negative = inhibition, most hits filed as inhibitors; also: % is scaled to controls: 0 for no effect and ±100 for the full control effect; nearly all actives have a fitted effect of over 55% in size
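Cells (2,000 per well) received 5-fluorouridine plus test compound or DMSO and were incubated 16 hr at 37 °C, 5% CO2. Luciferase activity was read by luminescence 30 min after ONE-Glo addition; signal suppression marked inhibition of damage-induced ELG1 function.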
MCF10A rerep – inducers of DNA re-replication in MCF 10A breast cells; MCF 10A DNA re-replication, Hoechst nuclear intensity, 48 h; Potency, µM (titrated, usually from 46.1 µM), without a hit: at the top dose activity, positive = re-replication, most hits filed as activators; 350,000 tested, 2.9% active; AID 624296; also: % of control where 0% means no effect; nearly all actives have a fitted effect of over 50% in size
The depositor's hits bear a star; i = inactive; ? = inconclusive; . = no result given; ! = not confirmed by another sample; [ ] = another dose, or the depositor's remark. An excerpt weighted towards active compounds, which were near 8.1% of everything screened. Calls follow the shape of the dose curve; as a rule, active = well fitted curve in the direction sought with a large enough effect; inconclusive = small, poorly fitted or top-dose-only effect, or another doubt; inactive = no such curve, though single readings can be large; an effect the other way counts as inactive or inconclusive. Potency is read from the fitted curve at half-maximal effect.

SMILES | KB-3-1 tox | KB-V1 cytotox | SW480 rereplic | ELG1 repair inh | MCF10A rerep
CC(NC(=O)c1ccc(NC(=O)CC2SC(N3CCCC3)=NC2=O)cc1)c1ccc(F)cc1 (stereo not given) | i | i | ? | 1% | -2%
O=C(NCCC1=CCCCC1)c1c(O)nc2sccn2c1=O | ? | 5.2µM* | 0% | ? | 18%
COc1ccc2c(Cl)c(C(=O)N/N=C/c3c(C)[nH]c4ccccc34)sc2c1 | i | ? | 4% | 23µM* | ?
O=C(c1ccccc1)c1sc(N2CCCCCC2)nc1-c1ccccc1 | ? | ? | 29% | ? | ?
O=C(O)CSCC(=O)N(c1ccccc1)c1ccccc1 | i | ? | 0% | -1% | -3%
CC(C)OC(=O)Cc1nc2sc(-c3ccccc3)cc2c(=O)[nH]1 | i | ? | -1% | ? | 14%
C#CCOCCOCCOCCNc1nc(N2CCOCC2)nc(N2CCN(C(=O)CCCCCCCCCCNC(=O)[C@@H]([C@H](C)CC)n3cc(CCCCCN)nn3)CC2)n1 | i | i | ? | ? | 12µM*
O=C(Nc1ccc(F)cc1)c1cccc(N2C(=O)C3C4C=CC(C5CC45)C3C2=O)c1 (stereo not given) | ? | i | -4% | 16µM* | 2%
C[n+]1ccc(/C=C/c2c[nH]c3ccc(F)cc23)cc1 | 8.2µM* | i | ? | ? | ?
CCN1C(=O)c2ccccc2Sc2ccc(NC(=O)COc3ccc(Cl)cc3)cc21 | ? | i | . | . | .
Cc1ccc(C)c(OCc2cc(C(=O)N(C)Cc3nccn3C)no2)c1 | i | 13µM* | 0% | 3% | 16%
CCC1=[N+](CC(=O)c2ccc(C)cc2)CCn2c(C)ccc21 | 18µM* | i | 19% | ? | ?
COc1cc(/C=C(/C(=O)O)c2ccc(-c3ccccc3)cc2)cc(OC)c1OC | ? | ? | 21µM* | -22% | 15µM*
COc1ccc(C(=O)NC(c2ccc(OC)c(OC)c2)c2cc(Cl)c3cccnc3c2O)cc1 (stereo not given) | i | i | . | . | .
CCOC(=O)N1CCN(C(=O)CSc2nc3c([nH]c4ccccc43)c(=O)n2C)CC1 | ? | i | -16% | 2.6µM* | -1%
CSc1nn(CC(=O)Nc2ccc(C)cc2C)c(N)c1S(=O)(=O)c1ccc(Cl)cc1 | i | i | . | . | .
O=C(O)COc1ccccc1/C=N/NC(=O)c1cc(-c2ccccc2)nc2ccccc12 | i | i | -44% | 3% | -4%
CCOC(=O)C1=C(CC)Nc2ccccc2N=C1NC(=O)c1ccc(OC)c(S(=O)(=O)N2CCOCC2)c1 | i | i | 0% | . | 2%
Cc1nc2scc(C)n2c(=O)c1S(=O)(=O)N1CCN(c2ccccc2F)CC1 | i | i | 26% | 1% | 7%
OC(COc1ccccc1)CN1CCCCC1 (stereo not given) | i | ? | 0% | . | -10%
CN(C)S(=O)(=O)c1ccc(C(=O)Nc2ccnn2C2CCCCC2)cc1 | i | i | -3% | 26µM* | 6%
COc1ccccc1CN1CCC(CNC(=O)c2cnn(-c3ccc(C)c(C)c3)c2C2CCN(C(=O)OC(C)(C)C)CC2)CC1 | i | i | . | . | .
CN1/C(=C\C(=O)c2cncc(Br)c2)C(C)(C)c2ccccc21 | ? | ? | ? | 16µM* | 16µM*
Cc1cccc(CN2C(=O)[C@H]3Cc4c([nH]c5ccccc45)C(C)(C)N3C2=O)c1 | ? | ? | ? | . | 16µM*
O=C(NCc1ccccc1Cl)C1CCCN(C(=O)c2cnn(-c3ccccc3)c2-n2cccc2)C1 (stereo not given) | i | i | . | . | .
SMILES | KB-3-1 tox | KB-V1 cytotox | SW480 rereplic | ELG1 repair inh | MCF10A rerep
O=C(Nc1ccc(N2CCCCC2)cc1)c1ccc2c(c1)OCCO2 | ? | ? | -2% | ? | 6%
C/C(=N\NC(=O)c1cc2c(s1)CCC(C)C2)c1ccncc1 (stereo not given) | ? | ? | -4% | 18% | 15µM*
CN(C(=O)COc1ccccc1C(=O)NCCc1ccccc1)c1ccccc1 | i | 5.2µM* | 2% | 14% | 18%
COc1ccc(NC(=O)C2=C(C)C(=O)OC23CCN(C(C)C)CC3)cc1Cl | i | i | . | . | .
Cc1ccc(S(=O)(=O)N2CCCN(c3nc4cc(C)ccc4cc3C#N)CC2)cc1 | i | ? | -3% | ? | ?
O=C(NCc1ccccc1CN1CCCC1)c1cccc(N2CCCC2=O)c1 | i | i | -24% | ? | 3%
Cc1cccc(C2(c3cccc(C)c3)CC2C(=O)Nc2ccc([N+](=O)[O-])cc2O)c1 (stereo not given) | 21µM* | 4.6µM* | ? | 24% | ?
CCOc1ccc(C(=O)N/N=C/c2ccccc2[N+](=O)[O-])cc1 | i | ? | -7% | ? | -3%
CCOC(=O)N1CCC(n2c(SCC(=O)N3CCCC3)nc3ccccc3c2=O)CC1 | i | i | -2% | -3% | 18%
Cc1c(C(=O)OCC(=O)c2c(N)n(CC(C)C)c(=O)n(C)c2=O)oc2ccccc12 | i | ? | 4% | 10µM* | 16%
COc1ccccc1C(=O)Nc1ccccc1N1CCCCC1 | i | i | ? | ? | ?
O=c1c2c(nc3c(-c4cccc5ccccc45)c[nH]n13)CCC2 | i | i | -6% | 0% | 11µM*
Cc1ccc(NC(=O)Cn2nc(C(F)(F)F)c3c2CCCC3)cc1C | i | i | . | . | .
COC(=O)[C@@]12C[C@@H](CC(=O)NCc3ccc(C)o3)C(=O)N(Cc3cccc4ccccc34)C1=CCC(C)(C)C2 | i | ? | . | . | .
Cc1csc(-c2nc3ccccc3n2C(C(=O)NC(C)(C)C)c2ccccc2)c1 (stereo not given) | i | i | . | . | .
CCOC(=O)/C=c1\s/c(=C\c2ccc3cc(OC)ccc3c2)c(=O)n1CC(=O)NCc1ccc2c(c1)OCO2 | 18µM* | ? | 5% | ? | 18%
Clc1ccc(-c2nnc(-c3ccco3)nc2N2CCCCC2)cc1 | i | 18µM* | -2% | -4% | ?
COc1cccc(OC)c1OCCCCn1cnc2ccccc2c1=O | i | ? | -57% | ? | ?
O=C(/C=C/c1ccc([N+](=O)[O-])cc1)c1ccccc(=O)c1O | ? | 1µM* | 5.8µM* | . | 2.9µM*
COc1ccc2cc(C(C)=O)c(=O)oc2c1 | i | i | 0% | -2% | 1%
CCN(Cc1ccccc1)C(c1cc2cc(C)ccc2[nH]c1=O)c1nnnn1CCOC (stereo not given) | ? | 16µM* | 3% | -18% | 1%
C[C@@]12CC[C@@H](C3=C(CCC3)C1)N2c1ccccc1 | i | i | . | . | .
COc1ccccc1CN1C(=O)CN(C2CCCC2)C(=O)C1c1ccc(F)cc1 (stereo not given) | i | 3.7µM* | 18% | 11% | -7%
Cc1cc(O)c2c(c1O)C(=O)[C@]13C(=C2O)C(=O)[C@@H]2[C@@H](O)[C@H]1[C@@H]1[C@H](O)[C@H]3C(=O)C3=C(O)c4c(O)cc(C)c(O)c4C(=O)[C@]312 | 1.2µM* | i | 5% | ? | -55%
